Holding throughout (test): DAPPL (digital affinity profiling via proximity ligation, sequencing); 10 mM Tris-HCl pH 7.5, 50 mM NaCl, 1 mM DTT, 4% glycerol, room temperature, 30 min; GST-TFs on glutathione beads, 16-mer random dsDNA library, 0.1% formaldehyde crosslink after washing; high values mean tight binding
Holding throughout (settings): protein: recombinant; tags: N-terminal GST; dsDNA, one strand shown

One experiment has as its target T1, ELF3 (Homo sapiens, UniProt P78545 1-371).
T1 sequence: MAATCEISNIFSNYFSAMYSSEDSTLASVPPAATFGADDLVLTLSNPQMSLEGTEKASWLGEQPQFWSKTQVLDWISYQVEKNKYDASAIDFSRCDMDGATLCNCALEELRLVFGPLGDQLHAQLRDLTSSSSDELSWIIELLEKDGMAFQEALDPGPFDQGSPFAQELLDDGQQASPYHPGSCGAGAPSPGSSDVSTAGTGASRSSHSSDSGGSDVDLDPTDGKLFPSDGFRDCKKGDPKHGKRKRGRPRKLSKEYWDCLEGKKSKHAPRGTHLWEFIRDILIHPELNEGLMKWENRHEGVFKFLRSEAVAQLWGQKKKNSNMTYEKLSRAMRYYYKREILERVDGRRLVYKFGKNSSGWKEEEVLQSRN
Summed up: (§1)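 In yeast, human transcription factors were expressed with a GST fusion, then pulled down on glutathione beads and given DNA barcodes. Pooled with a tag-only sample, they were exposed to 200 nmole of a 16-mer random double-stranded DNA library (Tris/NaCl/DTT/glycerol buffer, room temperature, 30 min), washed, crosslinked with 0.1% formaldehyde, proximity-ligated using BsaI/T4 ligase for 1 h at 37 °C, PCR-amplified and read on an Illumina NextSeq500. Each hexamer's frequency of reads for a factor, divided by the matching frequency for the tag-only sample, gives the binding signal.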

The target of a further experiment is T2, ETS2 (Homo sapiens, UniProt P15036 1-469).
T2 sequence: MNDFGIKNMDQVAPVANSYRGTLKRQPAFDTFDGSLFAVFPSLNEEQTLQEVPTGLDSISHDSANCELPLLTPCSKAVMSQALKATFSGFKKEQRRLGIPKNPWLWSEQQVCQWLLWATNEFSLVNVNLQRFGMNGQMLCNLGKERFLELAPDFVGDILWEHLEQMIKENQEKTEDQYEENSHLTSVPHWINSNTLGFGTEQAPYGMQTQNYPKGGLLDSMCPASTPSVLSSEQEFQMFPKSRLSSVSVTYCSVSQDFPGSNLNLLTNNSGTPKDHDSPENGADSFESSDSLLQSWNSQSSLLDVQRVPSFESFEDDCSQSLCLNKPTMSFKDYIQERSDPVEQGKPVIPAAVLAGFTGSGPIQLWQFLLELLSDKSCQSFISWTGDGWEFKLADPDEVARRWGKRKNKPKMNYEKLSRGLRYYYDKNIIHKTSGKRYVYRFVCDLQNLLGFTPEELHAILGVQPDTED
Summed up: as §1

The next experiment concerns the target T3, SPDEF (Homo sapiens, UniProt O95238 1-335).
T3 sequence: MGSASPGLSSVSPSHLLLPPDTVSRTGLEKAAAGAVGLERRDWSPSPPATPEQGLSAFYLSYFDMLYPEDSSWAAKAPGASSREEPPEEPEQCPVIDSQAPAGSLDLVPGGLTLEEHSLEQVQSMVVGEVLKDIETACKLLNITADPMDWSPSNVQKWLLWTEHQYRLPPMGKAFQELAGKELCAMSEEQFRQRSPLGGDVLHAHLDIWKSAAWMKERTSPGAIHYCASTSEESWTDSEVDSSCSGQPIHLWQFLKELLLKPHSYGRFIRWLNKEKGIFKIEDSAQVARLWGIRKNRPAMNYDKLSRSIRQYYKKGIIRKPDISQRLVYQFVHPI
The method in brief: as §1

For another experiment, the target named is T4, ELF5 (Homo sapiens, UniProt Q9UKW6-2 1-255).
T4 sequence: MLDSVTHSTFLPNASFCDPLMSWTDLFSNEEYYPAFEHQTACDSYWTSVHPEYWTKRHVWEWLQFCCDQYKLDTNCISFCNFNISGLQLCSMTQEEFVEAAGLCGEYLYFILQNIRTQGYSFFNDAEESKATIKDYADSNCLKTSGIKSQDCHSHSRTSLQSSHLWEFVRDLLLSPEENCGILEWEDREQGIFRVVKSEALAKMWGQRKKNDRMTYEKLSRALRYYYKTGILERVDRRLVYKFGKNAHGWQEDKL
Summed up:
as §1

Another experiment deals with T5, ETV3 (Homo sapiens, UniProt P41162-2 1-143).
T5 sequence: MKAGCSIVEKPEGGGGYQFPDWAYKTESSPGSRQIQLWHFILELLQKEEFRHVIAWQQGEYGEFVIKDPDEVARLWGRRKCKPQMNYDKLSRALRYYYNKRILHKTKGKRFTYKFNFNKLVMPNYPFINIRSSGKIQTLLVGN
The method in brief:
as §1

For the next experiment, the target named is T6, ETV3L (Homo sapiens, UniProt Q6ZN32 1-361).
T6 sequence: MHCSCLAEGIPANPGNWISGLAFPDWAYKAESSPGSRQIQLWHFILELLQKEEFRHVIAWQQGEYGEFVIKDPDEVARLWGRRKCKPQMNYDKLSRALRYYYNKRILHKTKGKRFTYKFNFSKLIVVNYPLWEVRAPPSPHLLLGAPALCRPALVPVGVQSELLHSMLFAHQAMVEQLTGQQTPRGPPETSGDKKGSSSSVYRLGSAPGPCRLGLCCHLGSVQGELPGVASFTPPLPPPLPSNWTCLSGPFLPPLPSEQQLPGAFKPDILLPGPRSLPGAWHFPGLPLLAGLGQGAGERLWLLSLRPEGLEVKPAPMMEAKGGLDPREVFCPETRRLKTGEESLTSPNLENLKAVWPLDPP
The method in brief: as §1

For the next experiment, the target named is T7, GABPA (Homo sapiens, UniProt Q06546 1-454).
T7 sequence: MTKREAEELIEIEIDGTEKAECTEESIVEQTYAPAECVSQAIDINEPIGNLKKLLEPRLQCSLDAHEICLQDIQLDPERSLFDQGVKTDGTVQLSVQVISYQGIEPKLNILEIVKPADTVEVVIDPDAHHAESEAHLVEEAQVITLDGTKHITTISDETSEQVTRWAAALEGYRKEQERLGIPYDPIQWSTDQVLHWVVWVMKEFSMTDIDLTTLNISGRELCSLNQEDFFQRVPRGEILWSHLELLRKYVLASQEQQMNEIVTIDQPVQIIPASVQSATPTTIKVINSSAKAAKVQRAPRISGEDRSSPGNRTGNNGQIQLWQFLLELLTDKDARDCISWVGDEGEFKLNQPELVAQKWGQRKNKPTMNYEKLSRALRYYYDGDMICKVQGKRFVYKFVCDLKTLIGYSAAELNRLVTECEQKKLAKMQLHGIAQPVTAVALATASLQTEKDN
The method in brief: as §1

Another experiment concerns the target ELF1 (Homo sapiens, UniProt P32519 1-619). The method in brief:
as §1

The next experiment addresses T8, FEV (Homo sapiens, UniProt Q99581 1-238).
T8 sequence: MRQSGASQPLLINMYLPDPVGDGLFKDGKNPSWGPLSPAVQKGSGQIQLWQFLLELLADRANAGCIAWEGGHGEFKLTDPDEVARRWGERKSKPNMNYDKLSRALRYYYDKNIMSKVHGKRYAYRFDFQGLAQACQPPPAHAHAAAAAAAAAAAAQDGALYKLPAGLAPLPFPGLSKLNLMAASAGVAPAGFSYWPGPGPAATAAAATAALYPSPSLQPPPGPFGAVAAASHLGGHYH
The method in brief: as §1

The target in the next experiment is SPI1 (Homo sapiens, UniProt P17947 1-270). Summed up:
as §1

A further experiment deals with T9, ELK3 (Homo sapiens, UniProt P41970 1-407).
T9 sequence: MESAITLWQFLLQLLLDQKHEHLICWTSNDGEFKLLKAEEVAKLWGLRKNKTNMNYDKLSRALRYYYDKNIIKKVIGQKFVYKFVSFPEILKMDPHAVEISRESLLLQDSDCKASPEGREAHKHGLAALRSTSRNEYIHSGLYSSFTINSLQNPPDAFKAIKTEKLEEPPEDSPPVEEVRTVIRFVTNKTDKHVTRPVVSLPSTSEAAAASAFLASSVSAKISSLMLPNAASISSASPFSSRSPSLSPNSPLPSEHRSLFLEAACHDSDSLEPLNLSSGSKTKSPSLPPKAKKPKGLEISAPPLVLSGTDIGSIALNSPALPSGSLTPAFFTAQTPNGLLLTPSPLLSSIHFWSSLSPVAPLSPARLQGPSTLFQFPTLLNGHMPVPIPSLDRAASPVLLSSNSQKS
The method in brief: as §1

Another experiment has as its target ETV1 (Homo sapiens, UniProt P50549 1-477). The method in brief: as §1
The next experiment has as its target T10, ERG (Homo sapiens, UniProt P11308 1-479).
T10 sequence: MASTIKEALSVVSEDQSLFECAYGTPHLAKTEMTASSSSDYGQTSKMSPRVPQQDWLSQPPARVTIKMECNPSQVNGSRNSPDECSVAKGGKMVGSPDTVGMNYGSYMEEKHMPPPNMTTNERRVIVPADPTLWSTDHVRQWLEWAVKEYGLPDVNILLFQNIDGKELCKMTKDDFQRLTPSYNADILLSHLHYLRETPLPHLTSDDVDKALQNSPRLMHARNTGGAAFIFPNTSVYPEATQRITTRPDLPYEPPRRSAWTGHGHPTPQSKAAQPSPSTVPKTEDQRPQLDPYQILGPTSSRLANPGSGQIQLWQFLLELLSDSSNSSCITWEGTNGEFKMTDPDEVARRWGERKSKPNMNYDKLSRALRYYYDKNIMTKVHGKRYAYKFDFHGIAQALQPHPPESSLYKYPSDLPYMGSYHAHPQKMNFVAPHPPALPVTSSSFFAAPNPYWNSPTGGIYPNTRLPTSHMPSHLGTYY
Summed up: as §1

The target in a further experiment is T11, ETV7 (Homo sapiens, UniProt Q9Y603 1-341).
T11 sequence: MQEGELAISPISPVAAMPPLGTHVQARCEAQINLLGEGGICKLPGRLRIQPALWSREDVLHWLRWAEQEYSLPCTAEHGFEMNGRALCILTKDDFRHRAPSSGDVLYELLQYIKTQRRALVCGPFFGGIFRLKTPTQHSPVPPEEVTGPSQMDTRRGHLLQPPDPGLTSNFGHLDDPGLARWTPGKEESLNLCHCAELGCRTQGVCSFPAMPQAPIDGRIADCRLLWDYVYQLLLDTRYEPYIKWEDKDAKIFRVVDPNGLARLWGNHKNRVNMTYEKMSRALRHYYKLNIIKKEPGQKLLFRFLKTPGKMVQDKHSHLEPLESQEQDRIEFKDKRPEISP
Summed up:
as §1

Binding signal data for six sequences are collected here from article PMC7862700, “An all-to-all approach to the identification of sequence-specific readers for epigenetic DNA modifications on cytosine”.

ETV1, sequence (P50549 whole entry): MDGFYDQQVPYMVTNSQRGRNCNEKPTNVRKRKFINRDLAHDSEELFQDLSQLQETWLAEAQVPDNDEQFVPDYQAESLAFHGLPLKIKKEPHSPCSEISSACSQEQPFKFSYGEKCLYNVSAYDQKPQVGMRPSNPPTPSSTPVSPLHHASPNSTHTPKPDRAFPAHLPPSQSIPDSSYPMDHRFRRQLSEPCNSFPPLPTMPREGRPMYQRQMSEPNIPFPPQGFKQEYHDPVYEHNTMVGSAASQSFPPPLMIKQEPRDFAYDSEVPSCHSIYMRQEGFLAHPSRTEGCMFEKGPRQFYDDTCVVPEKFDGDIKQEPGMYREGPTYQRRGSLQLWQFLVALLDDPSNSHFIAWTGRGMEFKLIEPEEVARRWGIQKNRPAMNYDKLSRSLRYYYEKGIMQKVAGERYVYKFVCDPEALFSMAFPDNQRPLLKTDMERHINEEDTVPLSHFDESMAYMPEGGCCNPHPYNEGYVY
ELF1, sequence (P32519 whole entry): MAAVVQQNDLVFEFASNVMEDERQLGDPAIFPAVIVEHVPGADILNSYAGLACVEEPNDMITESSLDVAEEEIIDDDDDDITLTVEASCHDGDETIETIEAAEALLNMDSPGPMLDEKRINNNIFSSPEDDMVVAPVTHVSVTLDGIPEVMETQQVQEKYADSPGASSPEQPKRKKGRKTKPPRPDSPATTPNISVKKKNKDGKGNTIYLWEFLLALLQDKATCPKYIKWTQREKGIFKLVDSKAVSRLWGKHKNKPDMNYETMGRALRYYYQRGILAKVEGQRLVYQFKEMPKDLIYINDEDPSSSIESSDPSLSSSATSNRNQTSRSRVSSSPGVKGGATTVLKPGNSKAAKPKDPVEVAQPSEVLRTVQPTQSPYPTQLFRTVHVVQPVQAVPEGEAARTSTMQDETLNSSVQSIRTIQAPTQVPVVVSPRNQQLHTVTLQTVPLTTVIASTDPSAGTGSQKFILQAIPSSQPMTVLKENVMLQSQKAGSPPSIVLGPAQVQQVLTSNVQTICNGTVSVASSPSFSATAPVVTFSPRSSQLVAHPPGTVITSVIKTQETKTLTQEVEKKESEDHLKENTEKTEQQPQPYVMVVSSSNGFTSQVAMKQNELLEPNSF

Consider CGCGGA, for which the binding signal was 1.07 fold enrichment (6-mer frequency, TF over GST control) in the experiment with ELF3; 1 fold enrichment (6-mer frequency, TF over GST control) in the experiment with ETS2; 1.03 fold enrichment (6-mer frequency, TF over GST control) with SPDEF; 1.03 fold enrichment (6-mer frequency, TF over GST control) in the experiment with ELF5; 1.01 fold enrichment (6-mer frequency, TF over GST control) in the experiment with ETV3.

For GGTTGT, the binding signal was 1.06 fold enrichment (6-mer frequency, TF over GST control) with ELF3 and 1.03 fold enrichment (6-mer frequency, TF over GST control) with SPDEF.

As for GTATAG, the binding signal with ETV3L was 1 fold enrichment (6-mer frequency, TF over GST control).

In the case of AGGACT, the binding signal was 1.05 fold enrichment (6-mer frequency, TF over GST control) in the experiment with GABPA; 1 fold enrichment (6-mer frequency, TF over GST control) in the experiment with ELF1; 1.01 fold enrichment (6-mer frequency, TF over GST control) with FEV; 1.06 fold enrichment (6-mer frequency, TF over GST control) with ETV3.

Turning to AAGGGG, the binding signal in the experiment with SPI1 is 1.36 fold enrichment (6-mer frequency, TF over GST control); with ELK3, 1.05 fold enrichment (6-mer frequency, TF over GST control); in the experiment with ETV1 it was 1.07 fold enrichment (6-mer frequency, TF over GST control).

Regarding CCTGTC, the binding signal in the experiment with ERG is 1.01 fold enrichment (6-mer frequency, TF over GST control); with ETV7 it was 1.03 fold enrichment (6-mer frequency, TF over GST control).
